According to ChEMBL document CHEMBL3988442, “University of Dundee, Small-Polar-MMV Screening Library” (2021):
For part of these data: Measured potencies and affinities stand elsewhere.

What was measured:
Parameters in all cases: scale not given: direction of the effect not stated beside the values
[1] = molecular target: Protein translocase subunit SecA (Escherichia coli (strain K12)) (UniProt P10408); test: Assay to Identify E. coli SecA ATPase Inhibitors; type: functional; conditions: 30 µM
[2] = molecular target: T1, Ubiquitin-activating enzyme e1, putative (Leishmania donovani (strain BPK282A1)) (UniProt E9BSI1); test: Leishmania donovani Ubiquitin Activating Enzyme (LdE1); type: functional; conditions: 30 µM
T1 sequence (whole entry): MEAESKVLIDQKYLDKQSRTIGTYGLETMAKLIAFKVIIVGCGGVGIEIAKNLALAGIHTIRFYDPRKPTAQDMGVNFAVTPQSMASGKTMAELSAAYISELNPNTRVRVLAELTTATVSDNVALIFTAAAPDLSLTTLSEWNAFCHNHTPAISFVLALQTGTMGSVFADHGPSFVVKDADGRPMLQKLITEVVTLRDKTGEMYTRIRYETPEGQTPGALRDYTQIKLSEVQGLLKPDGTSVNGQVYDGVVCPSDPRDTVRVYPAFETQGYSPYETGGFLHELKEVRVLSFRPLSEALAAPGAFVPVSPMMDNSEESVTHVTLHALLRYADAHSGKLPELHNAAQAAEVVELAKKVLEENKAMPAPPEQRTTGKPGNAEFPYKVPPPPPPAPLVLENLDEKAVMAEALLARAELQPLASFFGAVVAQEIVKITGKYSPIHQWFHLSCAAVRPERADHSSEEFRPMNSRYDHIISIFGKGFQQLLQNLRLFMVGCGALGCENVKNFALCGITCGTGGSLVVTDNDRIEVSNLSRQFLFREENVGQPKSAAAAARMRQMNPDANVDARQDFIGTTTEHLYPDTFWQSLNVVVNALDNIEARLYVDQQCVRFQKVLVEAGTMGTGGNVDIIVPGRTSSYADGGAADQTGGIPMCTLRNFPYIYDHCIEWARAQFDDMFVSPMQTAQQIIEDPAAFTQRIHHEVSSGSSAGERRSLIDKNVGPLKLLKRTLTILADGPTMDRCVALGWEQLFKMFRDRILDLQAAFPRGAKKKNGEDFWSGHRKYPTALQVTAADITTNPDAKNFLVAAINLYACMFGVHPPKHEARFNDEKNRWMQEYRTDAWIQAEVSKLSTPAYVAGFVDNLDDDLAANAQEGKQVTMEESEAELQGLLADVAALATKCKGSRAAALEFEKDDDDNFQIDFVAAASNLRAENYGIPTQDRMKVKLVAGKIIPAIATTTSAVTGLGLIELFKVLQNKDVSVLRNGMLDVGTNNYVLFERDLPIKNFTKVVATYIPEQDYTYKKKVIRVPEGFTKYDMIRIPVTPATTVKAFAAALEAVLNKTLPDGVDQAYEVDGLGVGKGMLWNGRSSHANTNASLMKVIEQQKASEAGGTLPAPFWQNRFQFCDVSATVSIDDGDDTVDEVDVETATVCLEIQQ

[3] = molecular target: Sialic acid-binding Ig-like lectin 9 (Homo sapiens) (UniProt Q9Y336); test: Hs-Siglec9 ALPHAscreen SOP 20170721; conditions: 10 µM
Trypanosoma cruzi = test: Trypanosoma cruzi phosphomannomutase and mannose-1-phosphate guanylyltransferase assay; type: functional; conditions: 10 µM
[4] = molecular target: T2, Arginase-2, mitochondrial (Homo sapiens) (UniProt P78540); test: in vitro enzyme assay to detect the production of urea directly proportional to the activity of Arginase II; type: functional; conditions: 33.3 µM; note: in the data most compounds retested in dose-response had high values
T2 sequence (whole entry): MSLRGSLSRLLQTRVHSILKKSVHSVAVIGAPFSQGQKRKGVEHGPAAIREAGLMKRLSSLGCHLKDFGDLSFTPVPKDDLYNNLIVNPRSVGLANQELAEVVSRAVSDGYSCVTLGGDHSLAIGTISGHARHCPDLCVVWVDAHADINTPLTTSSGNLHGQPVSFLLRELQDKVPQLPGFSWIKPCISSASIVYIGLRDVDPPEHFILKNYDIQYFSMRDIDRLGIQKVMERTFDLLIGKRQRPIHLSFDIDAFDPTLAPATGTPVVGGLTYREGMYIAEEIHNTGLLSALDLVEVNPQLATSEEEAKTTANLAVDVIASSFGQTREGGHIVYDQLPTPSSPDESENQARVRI

[5] = molecular target: T3, Proteasome subunit beta (Trypanosoma cruzi) (UniProt O96673); test: Trypanosoma cruzi proteasome chymotrypsin-like activity (TcProtChymo) assay.; note: in the data most compounds retested in dose-response had high values; type: functional; conditions: 9.37 µM
T3 sequence (whole entry): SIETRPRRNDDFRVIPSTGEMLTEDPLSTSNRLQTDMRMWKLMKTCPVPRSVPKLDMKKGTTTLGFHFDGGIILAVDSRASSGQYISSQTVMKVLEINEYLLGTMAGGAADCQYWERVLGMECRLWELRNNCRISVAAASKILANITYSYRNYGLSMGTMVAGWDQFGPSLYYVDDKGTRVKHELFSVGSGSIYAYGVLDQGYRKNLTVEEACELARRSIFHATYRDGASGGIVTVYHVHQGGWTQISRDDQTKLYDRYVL

Homo sapiens = organism: Homo sapiens; test: To identify inhibition of the IFN signalling (Jak-Stat) pathway via expression of an eGFP reporter gene under the control of an IFN-stimulated response element (ISRE) containing MxA promoter.; type: functional; conditions: 30 µM
[6] = molecular target: T4, Tyrosyl-tRNA synthetase, putative (Trypanosoma cruzi (strain CL Brener)) (UniProt Q4DSP6); test: Trypanosoma cruzi tyrosyl tRNA synthetase (TcYRS) _High Tyrosine SOP; type: functional; conditions: 30 µM; note: in the data most compounds retested in dose-response had high values
T4 sequence (whole entry): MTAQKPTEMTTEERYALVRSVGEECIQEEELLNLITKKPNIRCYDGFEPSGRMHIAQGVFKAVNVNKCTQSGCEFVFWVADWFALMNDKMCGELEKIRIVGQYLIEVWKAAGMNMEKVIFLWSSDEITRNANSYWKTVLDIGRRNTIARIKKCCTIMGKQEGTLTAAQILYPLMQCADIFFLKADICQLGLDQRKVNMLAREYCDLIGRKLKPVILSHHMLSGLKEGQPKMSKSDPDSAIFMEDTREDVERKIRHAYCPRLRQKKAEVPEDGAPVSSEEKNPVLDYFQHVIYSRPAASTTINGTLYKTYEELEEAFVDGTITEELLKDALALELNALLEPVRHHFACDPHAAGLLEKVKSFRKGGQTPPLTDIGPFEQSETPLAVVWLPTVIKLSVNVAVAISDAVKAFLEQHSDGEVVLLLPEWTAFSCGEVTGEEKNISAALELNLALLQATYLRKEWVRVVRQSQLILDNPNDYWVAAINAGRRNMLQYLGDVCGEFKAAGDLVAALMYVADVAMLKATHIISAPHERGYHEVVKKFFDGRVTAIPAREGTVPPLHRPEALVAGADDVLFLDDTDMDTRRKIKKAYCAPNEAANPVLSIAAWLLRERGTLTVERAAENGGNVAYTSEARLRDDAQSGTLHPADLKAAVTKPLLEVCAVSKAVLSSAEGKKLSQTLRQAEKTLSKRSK

[7] = molecular target: T4, Tyrosyl-tRNA synthetase, putative (Trypanosoma cruzi (strain CL Brener)); test: Trypanosoma cruzi tyrosyl tRNA synthetase (TcYRS) SOP; type: functional; conditions: 30 µM
[8] = molecular target: Chromo domain-containing protein 1 (Saccharomyces cerevisiae (strain ATCC 204508 / S288c) (Baker's yeast)) (UniProt P32657); test: ScCHD-1 Enzyme Inhibition Assay; type: functional; conditions: 30 µM; note: in the data most compounds retested in dose-response had high values
Chain of Chromo domain-containing protein 1 (Saccharomyces cerevisiae (strain ATCC 204508 / S288c) (Baker's yeast)) (P32657 whole entry, the tested form may be a part): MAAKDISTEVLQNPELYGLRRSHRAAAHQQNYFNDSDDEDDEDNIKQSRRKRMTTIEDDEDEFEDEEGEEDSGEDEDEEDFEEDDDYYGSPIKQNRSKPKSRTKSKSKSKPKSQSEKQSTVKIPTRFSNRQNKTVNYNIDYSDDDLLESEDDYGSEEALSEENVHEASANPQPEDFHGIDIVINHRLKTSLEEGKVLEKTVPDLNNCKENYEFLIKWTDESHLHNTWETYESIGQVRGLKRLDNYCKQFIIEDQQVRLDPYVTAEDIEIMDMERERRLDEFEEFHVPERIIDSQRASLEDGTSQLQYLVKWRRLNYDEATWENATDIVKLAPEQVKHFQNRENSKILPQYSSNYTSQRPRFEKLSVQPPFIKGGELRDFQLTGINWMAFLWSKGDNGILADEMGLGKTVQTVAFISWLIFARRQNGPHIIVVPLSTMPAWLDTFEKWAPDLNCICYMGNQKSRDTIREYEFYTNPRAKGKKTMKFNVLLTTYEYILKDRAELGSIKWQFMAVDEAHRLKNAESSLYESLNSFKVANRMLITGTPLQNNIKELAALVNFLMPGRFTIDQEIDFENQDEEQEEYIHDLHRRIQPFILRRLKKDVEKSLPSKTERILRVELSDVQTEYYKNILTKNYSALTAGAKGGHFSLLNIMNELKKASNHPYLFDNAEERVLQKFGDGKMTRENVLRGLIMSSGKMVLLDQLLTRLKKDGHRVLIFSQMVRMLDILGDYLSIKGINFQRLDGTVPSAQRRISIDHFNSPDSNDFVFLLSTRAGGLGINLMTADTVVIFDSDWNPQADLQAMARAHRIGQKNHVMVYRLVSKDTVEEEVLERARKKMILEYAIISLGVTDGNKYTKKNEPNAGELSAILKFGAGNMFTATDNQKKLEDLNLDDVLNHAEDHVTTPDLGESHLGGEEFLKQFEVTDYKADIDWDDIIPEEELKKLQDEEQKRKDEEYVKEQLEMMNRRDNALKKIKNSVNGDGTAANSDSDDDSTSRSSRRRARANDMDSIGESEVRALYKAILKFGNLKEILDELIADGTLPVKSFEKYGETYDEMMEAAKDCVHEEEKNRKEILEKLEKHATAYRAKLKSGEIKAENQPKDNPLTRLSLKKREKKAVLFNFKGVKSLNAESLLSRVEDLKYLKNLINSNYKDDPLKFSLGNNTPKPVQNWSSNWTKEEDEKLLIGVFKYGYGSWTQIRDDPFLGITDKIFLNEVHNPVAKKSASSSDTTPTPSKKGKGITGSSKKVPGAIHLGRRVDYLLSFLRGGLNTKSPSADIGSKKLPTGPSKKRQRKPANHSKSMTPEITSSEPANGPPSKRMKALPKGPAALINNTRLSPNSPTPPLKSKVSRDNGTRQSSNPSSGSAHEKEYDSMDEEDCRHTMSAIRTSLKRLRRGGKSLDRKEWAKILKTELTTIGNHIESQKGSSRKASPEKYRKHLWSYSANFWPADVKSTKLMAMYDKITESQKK

Chain of Protein translocase subunit SecA (Escherichia coli (strain K12)) (P10408 whole entry): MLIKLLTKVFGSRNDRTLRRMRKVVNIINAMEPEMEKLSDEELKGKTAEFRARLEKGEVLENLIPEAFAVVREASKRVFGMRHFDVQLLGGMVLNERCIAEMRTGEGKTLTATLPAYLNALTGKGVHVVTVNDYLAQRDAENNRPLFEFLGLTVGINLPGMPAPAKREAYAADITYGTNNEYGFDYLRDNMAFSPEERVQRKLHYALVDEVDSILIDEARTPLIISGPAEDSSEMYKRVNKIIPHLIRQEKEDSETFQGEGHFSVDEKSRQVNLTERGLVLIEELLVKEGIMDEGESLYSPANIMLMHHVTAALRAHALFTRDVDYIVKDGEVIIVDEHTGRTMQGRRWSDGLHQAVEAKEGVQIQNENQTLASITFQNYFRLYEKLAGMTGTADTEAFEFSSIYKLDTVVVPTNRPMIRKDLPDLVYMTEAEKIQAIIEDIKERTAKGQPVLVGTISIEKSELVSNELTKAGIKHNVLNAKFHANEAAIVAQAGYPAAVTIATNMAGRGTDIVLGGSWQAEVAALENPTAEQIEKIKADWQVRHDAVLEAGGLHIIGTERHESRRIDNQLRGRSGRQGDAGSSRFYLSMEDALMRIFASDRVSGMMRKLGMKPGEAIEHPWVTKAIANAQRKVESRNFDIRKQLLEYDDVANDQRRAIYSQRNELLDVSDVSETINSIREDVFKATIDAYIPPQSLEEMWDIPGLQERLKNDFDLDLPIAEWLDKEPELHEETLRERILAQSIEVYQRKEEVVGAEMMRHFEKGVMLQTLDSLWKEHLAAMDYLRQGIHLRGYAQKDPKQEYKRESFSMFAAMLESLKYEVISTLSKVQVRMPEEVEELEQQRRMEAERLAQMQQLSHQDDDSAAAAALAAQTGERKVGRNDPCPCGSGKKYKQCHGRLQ
Chain of Sialic acid-binding Ig-like lectin 9 (Homo sapiens) (Q9Y336 whole entry): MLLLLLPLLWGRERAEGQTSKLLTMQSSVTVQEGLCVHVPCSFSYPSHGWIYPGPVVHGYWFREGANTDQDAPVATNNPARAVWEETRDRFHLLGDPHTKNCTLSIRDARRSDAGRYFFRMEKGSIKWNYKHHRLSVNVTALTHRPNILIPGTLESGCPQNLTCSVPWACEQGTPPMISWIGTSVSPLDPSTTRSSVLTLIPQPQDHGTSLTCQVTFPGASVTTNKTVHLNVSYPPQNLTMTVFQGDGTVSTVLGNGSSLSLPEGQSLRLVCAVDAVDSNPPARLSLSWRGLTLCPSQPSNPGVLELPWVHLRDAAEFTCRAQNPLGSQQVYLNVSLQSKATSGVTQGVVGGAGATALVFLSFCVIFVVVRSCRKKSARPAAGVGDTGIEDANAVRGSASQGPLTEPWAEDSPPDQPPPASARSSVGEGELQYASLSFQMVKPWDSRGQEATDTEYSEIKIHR

| Compound | Percent Effect [1] | Percent Effect [2] | Percent Effect [3] | Percent Effect (Trypanosoma cruzi) | Percent Effect [4] | Percent Effect [5] | Percent Effect (Homo sapiens) | Percent Effect [6] | Percent Effect [7] | Percent Effect [8] |
| --- | --- | --- | --- | --- | --- | --- | --- | --- | --- | --- |
| Cn1cc(-c2nc(CNCCn3cccn3)cs2)cn1 | 3.44% | 10.3% | -15.7% | -6.67% | -0.41% | 16% | 32.9% | 8.13% | 13.2% | 27.9% |
| CC1(C)OCC(CNC(=O)c2cnn(-c3ccc(Cl)cc3)c2N)O1 (stereo not given) | 2.19% | 17.3% | -9.2% | -2.76% | -0.443% | 14% | 15.1% | -6.35% | 2.5% | -22.4% |
| COCCCN1CC2(CCCCN2C(=O)c2ccsc2)CC1=O (stereo not given) | 0.227% | 3.9% | 1.99% | 2.44% | 1.83% | 0.601% | 15.2% | 0% | 7.5% | 2.21% |
| Cc1cnn(CC2CCCCN2CCn2cncn2)c1 (stereo not given) | -1.55% | 16% | -7.29% | -3.61% | 4.88% | 14.2% | 5.08% | 5.79% | 7.69% | -6.72% |
| Cc1cc(C(=O)NC2CCc3nc(C)cn3C2)[nH]n1 (stereo not given) | -3.96% | 2.67% | 4.26% | -0.803% | 1.77% | 5.68% | 3.16% | 3.68% | 5.13% | -7.74% |
| Cc1cnn(C2CCCN(C(=O)c3sccc3-n3cnnn3)C2)c1 (stereo not given) | -2% | 7.69% | -3.12% | -5.54% | 2.46% | 7.93% | 33.8% | 5.26% | 10.8% | 3.04% |
| CC(C)N(C)C(=O)CN1CCCC(c2ccc(C(=O)O)cc2)C1 (stereo not given) | -2.28% | 18.9% | -0.275% | 0.485% | -66.1% | 12.3% | 29.1% | 5.85% | 19.5% | -6.15% |
| CCCC(C)C(=O)N1CCC(n2cccc2C(=O)OC)CC1 (stereo not given) | -6.33% | 10.4% | 13.2% | -1.12% | 1.43% | 2.46% | 31% | 2.94% | 9.41% | 6.48% |
| Cc1cncc(C2CCCN(Cc3cccn3C)C2)n1 (stereo not given) | -2.21% | 12% | 2.11% | -0.592% | -6.64% | 10.5% | 6.97% | 9.52% | 12.5% | -15.4% |
| Cc1cnn(CC2CN(CC(=O)N(C)c3nccs3)CCO2)c1 (stereo not given) | -4.67% | 8% | 4.67% | 0.201% | -2.66% | 9.75% | 13.5% | 4.74% | 10.3% | -8.81% |
| Cc1csc2ncc(-c3ccnc(N4CCCC[C@@H]4CO)n3)c(=O)n12 | -2.72% | -16% | -2.59% | -2.41% | 0% | 7.72% | 19.8% | -3.68% | -12.8% | -17.9% |
| O=C(c1ccco1)N1CCC2(CCC(=O)N2Cc2cccc(F)c2)CC1 | -1.47% | 14.3% | 3% | -1.31% | 0% | 6.09% | -5.56% | 5.8% | 10% | -5.07% |
| Cc1ccc(CN2CCCn3c(nc(CN4CCCC4)cc3=O)C2)s1 | -4.72% | 3.9% | -1.12% | -2.82% | -2.02% | 2.38% | -18.4% | 0.526% | 7.69% | 3.51% |
| Cc1noc(C2CCN(C(=O)CCNS(C)(=O)=O)CC2)n1 | -2.97% | 10.3% | 4.81% | 3.47% | 3.69% | 5.89% | 3.03% | 4.31% | 18.1% | -0.743% |
| CC(O)(CN1CCC2(CC1)OCCO2)c1cccc(C(F)(F)F)c1 (stereo not given) | 1.91% | 10.4% | 8.88% | -0.187% | -2.25% | 2.98% | 18.4% | 3.92% | 21.2% | -7.48% |
| COc1cccc2c1OCC(C(=O)N1CCC(N3CCOC3=O)CC1)C2 (stereo not given) | -6.75% | 13.5% | 15.6% | 4.95% | 10.8% | 9.59% | 8.78% | 9.04% | 12.2% | -5.88% |
| CCOC(=O)N1CCN(C(=O)c2sc(-c3ccc(F)cc3)nc2C)CC1 | -7.21% | 5.41% | 8.85% | -1.65% | 1.05% | 17.5% | 1.22% | 4.79% | 12.2% | -3.55% |
| Cc1cccc(CN2C(=O)CCC23CCN(c2ncc(F)cn2)CC3)n1 | -5.56% | 16.9% | -3.32% | -1.13% | 5.02% | 0.258% | -16% | 11.6% | 15% | -8.12% |
| O=C(c1cnco1)N1CCCC(Cc2nccs2)C1 (stereo not given) | -3.28% | 14.7% | 5.58% | 0.395% | 4.87% | 19.1% | -17.7% | 7.41% | 15% | -20.4% |
| O=C(NCCc1coc(-c2ccc(F)cc2)n1)NC1CCC(O)CC1 (stereo not given) | -5.41% | 21.3% | 5.86% | 5.82% | -0.887% | 15.7% | 6.59% | 5.79% | 15.4% | -15.6% |
| Cc1noc(C2CCN(C(=O)c3ccc(NC4CC4)nc3)CC2)n1 | -3.73% | 20.5% | -12.9% | 4.6% | 1.64% | 11.3% | 11.4% | 2.39% | 20.5% | -6.59% |
